A short description of assay [1]: antimalarial activity against Dd2 strain (AID 2302;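 active = growth inhibition above 50% at the single 2 µM test dose, taken to imply half-maximal potency below 2 µM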;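 note: 0% = DMSO untreated growth and 100% = chloroquine plus artemisinin killed control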). The conditions noted are these: P. falciparum Dd2 in RBCs, LDH growth readout, 72 h; at 2 µM; active compounds read high.
A short description of assay [2]: HepG2 cytotoxicity, primary screen, cytotoxicity control for P. falciparum antimalarial project, cell-based, ATP luminescence (AID 2303;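 active = inhibition above 50%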;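 note: 0% = DMSO wells and 100% = digitonin-killed cells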). Conditions: HepG2 viability, 24-48 h, at 10 µM, active compounds read high.
The target in assay [3] is L-lactate dehydrogenase (Plasmodium falciparum (isolate CDC / Honduras)) (UniProt Q27743). The assay can be described thus: PfLDH activity inhibition – cell lysate, 3D7 strain, counter-screen for P. falciparum growth inhibition project (AID 2304).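 Note: 0% = vehicle and 100% = reference inhibitor.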 The conditions noted are these: P. falciparum 3D7 crude extract, LDH APAD/NBT absorbance; at 2 µM; active compounds read high.
Sequence of L-lactate dehydrogenase (Plasmodium falciparum (isolate CDC / Honduras)) (Q27743 whole entry, looked up): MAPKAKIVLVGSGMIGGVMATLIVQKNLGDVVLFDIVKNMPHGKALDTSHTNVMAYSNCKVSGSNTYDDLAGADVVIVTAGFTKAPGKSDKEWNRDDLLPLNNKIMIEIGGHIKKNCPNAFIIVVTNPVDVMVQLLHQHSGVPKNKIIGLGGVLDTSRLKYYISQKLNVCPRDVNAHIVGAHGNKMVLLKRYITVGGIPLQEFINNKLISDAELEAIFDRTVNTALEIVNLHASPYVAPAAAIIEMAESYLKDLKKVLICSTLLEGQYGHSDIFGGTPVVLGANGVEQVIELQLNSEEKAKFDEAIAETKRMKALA
Assay [4] in a line: inhibition of 3D7 malaria parasite growth – strain 3D7 (AID 2306).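 Note: 0% = DMSO wells and 100% = chloroquine plus artemisinin control wells.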 The conditions noted are these: P. falciparum 3D7 erythrocytic growth, LDH absorbance, 72 h; at 2 µM; active compounds read high.
The target in assay [5] is Calcium-dependent protein kinase 1 (Plasmodium falciparum (isolate 3D7)) (UniProt P62344). Kind of assay: PfCDPK1 kinase inhibitors, biochemical, TCAMS library (AID 1159585; cut-off not given, nearly all actives have IC50 up to about 0.98 µM;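 note: inhibitors leave more ATP so luminescence rises with inhibition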). Conditions: recombinant PfCDPK1, Kinase-Glo ATP depletion luminescence. Background: In Kinase-Glo more light means more ATP remaining.
Sequence of Calcium-dependent protein kinase 1 (Plasmodium falciparum (isolate 3D7)) (P62344 whole entry, looked up): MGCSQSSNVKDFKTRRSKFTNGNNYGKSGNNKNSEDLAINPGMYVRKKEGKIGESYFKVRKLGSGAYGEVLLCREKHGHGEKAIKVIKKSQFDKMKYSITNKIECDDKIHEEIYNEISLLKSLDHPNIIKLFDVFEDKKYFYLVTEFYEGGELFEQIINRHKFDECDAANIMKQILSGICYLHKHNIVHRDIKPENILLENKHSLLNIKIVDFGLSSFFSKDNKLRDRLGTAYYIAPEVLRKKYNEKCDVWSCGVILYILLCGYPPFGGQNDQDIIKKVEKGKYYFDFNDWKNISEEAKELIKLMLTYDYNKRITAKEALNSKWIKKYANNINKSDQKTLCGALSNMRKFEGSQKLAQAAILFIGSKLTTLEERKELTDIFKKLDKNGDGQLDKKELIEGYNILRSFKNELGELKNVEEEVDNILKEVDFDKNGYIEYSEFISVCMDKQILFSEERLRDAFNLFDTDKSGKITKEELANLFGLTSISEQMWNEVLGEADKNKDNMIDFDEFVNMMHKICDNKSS
Assay [6] deals with Plasmodium falciparum protein kinase 6 (PK6, PF3D7_1337100) (UniProt Q8IDW1). The assay can be described thus: PfPK6 kinase inhibitors, biochemical, TCAMS library (AID 1159586). The conditions noted are these: recombinant PfPK6, Kinase-Glo ATP depletion luminescence.
Sequence of Plasmodium falciparum protein kinase 6 (PK6, PF3D7_1337100) (Q8IDW1 1-305): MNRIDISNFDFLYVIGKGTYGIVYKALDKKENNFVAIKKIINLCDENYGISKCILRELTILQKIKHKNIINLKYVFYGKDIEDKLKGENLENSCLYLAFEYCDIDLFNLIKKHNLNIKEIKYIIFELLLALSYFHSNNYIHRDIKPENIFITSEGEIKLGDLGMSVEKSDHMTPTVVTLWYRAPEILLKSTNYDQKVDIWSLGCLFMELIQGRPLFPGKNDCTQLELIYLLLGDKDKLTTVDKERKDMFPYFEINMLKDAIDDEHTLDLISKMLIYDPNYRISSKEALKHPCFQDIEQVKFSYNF
Assay [7] has as its target Protein kinase 7 (PK7), Plasmodium falciparum 3D7 (PF3D7_0213400) (UniProt Q7YTF7). The assay can be described thus: inhibition of Plasmodium PK7 catalytic activity – biochemical, TCAMS antimalarial set, Kinase-Glo luminescence (AID 1159587). The conditions noted are these: recombinant PfPK7, Kinase-Glo ATP depletion luminescence.
The target in assay [8] is Calcium-dependent protein kinase 4 (Plasmodium falciparum (isolate 3D7)) (UniProt Q8IBS5). The assay can be described thus: PfCDPK4 kinase inhibitors, biochemical, TCAMS library (AID 1159588; cut-off not given, nearly all actives have IC50 up to about 0.91 µM). Conditions: recombinant PfCDPK4, Kinase-Glo ATP depletion luminescence.
Sequence of Calcium-dependent protein kinase 4 (Plasmodium falciparum (isolate 3D7)) (Q8IBS5 whole entry, looked up): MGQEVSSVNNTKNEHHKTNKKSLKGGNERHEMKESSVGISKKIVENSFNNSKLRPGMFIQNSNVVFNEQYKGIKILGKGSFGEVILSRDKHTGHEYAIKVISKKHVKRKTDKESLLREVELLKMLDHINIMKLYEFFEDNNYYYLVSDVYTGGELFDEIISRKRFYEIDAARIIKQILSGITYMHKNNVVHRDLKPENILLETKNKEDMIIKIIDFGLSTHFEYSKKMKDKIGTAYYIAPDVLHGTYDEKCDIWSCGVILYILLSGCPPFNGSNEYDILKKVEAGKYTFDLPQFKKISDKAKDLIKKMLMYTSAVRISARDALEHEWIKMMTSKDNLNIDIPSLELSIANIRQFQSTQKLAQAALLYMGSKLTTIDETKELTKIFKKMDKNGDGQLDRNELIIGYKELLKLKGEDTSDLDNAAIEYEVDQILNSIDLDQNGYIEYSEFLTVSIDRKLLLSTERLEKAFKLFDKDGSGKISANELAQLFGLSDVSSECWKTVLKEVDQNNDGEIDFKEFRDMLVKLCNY

Consider 20 compounds from PubChem BioAssay.

A number with no mark means an inactive call. For some of these results: Results with a measured potency or affinity are listed apart. Calls of active or inactive are those of the source. Unless noted, the rule behind the calls is not given here.

Sequence of Protein kinase 7 (PK7), Plasmodium falciparum 3D7 (PF3D7_0213400) (Q7YTF7 1-343): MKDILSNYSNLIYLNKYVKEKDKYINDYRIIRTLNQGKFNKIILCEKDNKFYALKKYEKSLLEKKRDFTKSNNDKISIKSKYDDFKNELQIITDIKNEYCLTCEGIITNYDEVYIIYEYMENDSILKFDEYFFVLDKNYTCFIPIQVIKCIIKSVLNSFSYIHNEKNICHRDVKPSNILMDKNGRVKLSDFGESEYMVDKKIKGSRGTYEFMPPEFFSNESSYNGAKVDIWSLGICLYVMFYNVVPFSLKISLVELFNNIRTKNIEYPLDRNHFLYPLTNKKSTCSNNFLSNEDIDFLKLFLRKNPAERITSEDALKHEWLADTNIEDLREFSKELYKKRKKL

Broadly, the inhibition is the change of the read-out against control, counted positive when it falls. Regarding `O=C(Nc1ccc(CCNCc2ccccc2)cc1)Nc1ccc(OC(F)(F)F)cc1`, the growth inhibition was 22% in assay [1] and 102% (active) in assay [4]. Further, the inhibition in assay [2] and in assay [3] was -2% throughout. Moreover, the outcome in assay [5], in assay [6], in assay [7] and in assay [8] was inactive.

As to `C=CCOC(=O)N1CCC(CNCc2ccc(-c3ccc(-c4nc5ccc(C(F)(F)F)cc5[nH]4)cc3)cc2)C1` (stereo not given), the growth inhibition is 98% (active) in assay [1] and 103% (active) in assay [4]. The figures for the inhibition in assay [2] and in assay [3] were 44% and -2%, respectively. Besides, the outcome in assay [5], in assay [6], in assay [7] and in assay [8] was inactive.

Take `COc1ccc(NC(=O)/C=C/c2ccc(Cl)c(C(F)(F)F)c2)cc1OCCN(C(C)C)C(C)C`: the growth inhibition is 28% in assay [1] and 95% (active) in assay [4]. The inhibition in assay [2] was 18%; in assay [3] it was -1%. Besides, the outcome in assay [5], in assay [6], in assay [7] and in assay [8] was inactive.

In the case of `O=C(Nc1ccc(Br)cc1)N(CCN1CCOCC1)CC(O)COCc1ccc(Cl)c(Cl)c1` (stereo not given), the growth inhibition in assay [1] is 52% (active); in assay [4], 94% (active). Also, the inhibition was 16% in assay [2] and -5% in assay [3]. Further, the result in assay [5], in assay [6], in assay [7] and in assay [8] was inactive.

On to `Cc1ccccc1Cn1c(CN2CCC(C(=O)NC3CC3)CC2)cc2ccccc21`, for which the growth inhibition in assay [1] is 96% (active); in assay [4], 97% (active). Further, the inhibition in assay [2] was 7%; in assay [3] it was -2%. Also, the result in assay [5], in assay [6], in assay [7] and in assay [8] was inactive.

For the compound `CC(=O)Nc1ccc(CN2CCC(NC(=O)c3ccc(-c4ccc(N(C)C)cc4)s3)CC2)cc1`, the growth inhibition in assay [1] is 57% (active); in assay [4], 100% (active). For the same compound, the inhibition in assay [2] was 20%; in assay [3], -1%. For the same compound, the result in assay [5], in assay [6], in assay [7] and in assay [8] was inactive.

Regarding `O=S(=O)(Nc1ccc(CCN2CCC(N3CCCCC3)CC2)cc1)c1ccccc1C(F)(F)F`, the growth inhibition is 8% in assay [1] and 95% (active) in assay [4]. Besides, the inhibition in assay [2] is 9%; in assay [3], -3%. Further, the result in assay [5], in assay [6], in assay [7] and in assay [8] was inactive.

Turning to `Cc1cccc2[nH]c(-c3cccc(-c4ccc(CNCc5cnn(-c6ccccc6)n5)cc4)c3)nc12`, the growth inhibition was 66% (active) in assay [1] and 102% (active) in assay [4]. The inhibition in assay [2] was 20%; in assay [3], -4%. Moreover, the result in assay [5], in assay [6], in assay [7] and in assay [8] was inactive.

In the case of `CCCC1N=C(N)N=C(N)N1c1ccccc1` (stereo not given), the results for the growth inhibition in assay [1] and in assay [4] were -3% and 93% (active), respectively. Besides, the results for the inhibition in assay [2] and in assay [3] were -4% and -6%, respectively. In addition, the result in assay [5], in assay [6], in assay [7] and in assay [8] was inactive.

`COc1cc2nc(Nc3ccc4c(cnn4Cc4ccccc4)c3)nc(Nc3ccc4c(cnn4Cc4ccccc4)c3)c2cc1OC`: the growth inhibition in assay [1] is 100% (active); in assay [4], 99% (active). Further, the inhibition is 4% in assay [2] and 7% in assay [3]. Moreover, the outcome in assay [5], in assay [6], in assay [7] and in assay [8] was inactive.

Consider `CCCc1ccc(N2C(N)=NC(N)=NC2(C)C)cc1`, for which the growth inhibition is -2% in assay [1] and 94% (active) in assay [4]. Further, the inhibition was 59% (active) in assay [2] and 6% in assay [3]. Moreover, the outcome in assay [5], in assay [6], in assay [7] and in assay [8] was inactive.

Regarding `COc1ccc(CNCCCCCCNCc2ccc(OC)c3ccccc23)c2ccccc12`, the growth inhibition in assay [1] was 49%; in assay [4], 102% (active). Further, the inhibition in assay [2] was 100% (active); in assay [3], -5%. In addition, the result in assay [5], in assay [6], in assay [7] and in assay [8] was inactive.

In the case of `N#Cc1c(N)nc(SCC(=O)Nc2cc(C(F)(F)F)ccc2Cl)c(C#N)c1-c1cccs1`, the growth inhibition is 96% (active) in assay [1] and 90% (active) in assay [4]. The inhibition was 23% in assay [2] and -4% in assay [3]. For the same compound, the result in assay [5], in assay [6], in assay [7] and in assay [8] was inactive.

For `C[C@H](Cc1ccc(S(=O)(=O)c2ccc(C[C@@H](C)NC[C@H](O)c3cccc(Cl)c3)cc2)cc1)NC[C@H](O)c1cccc(Cl)c1`, the results for the growth inhibition in assay [1] and in assay [4] were 98% (active) and 99% (active), respectively. Moreover, the inhibition was 100% (active) in assay [2] and -9% in assay [3]. In addition, the outcome in assay [5], in assay [6], in assay [7] and in assay [8] was inactive.

With `O=C(Nc1ccc(Cl)cc1)c1ccc(CN2CCCN(Cc3ccsc3)CC2)cc1`, the growth inhibition in assay [1] was 1%; in assay [4], 88% (active). In addition, the inhibition in assay [2] was 48%; in assay [3] it was 4%. Besides, the result in assay [5], in assay [6], in assay [7] and in assay [8] was inactive.

For the compound `CCN(CC)CCCC(C)Nc1c2ccccc2nc2c1ccc1ccccc12` (stereo not given), the figures for the growth inhibition in assay [1] and in assay [4] were 34% and 96% (active), respectively. The inhibition in assay [2] was 18%; in assay [3] it was 3%. The outcome in assay [5], in assay [6], in assay [7] and in assay [8] was inactive.

For `C(=NNc1nc2ccccc2[nH]1)c1ccccc1OCc1ccccc1`, the figures for the growth inhibition in assay [1] and in assay [4] were 90% (active) and 100% (active), respectively. Also, the inhibition is 15% in assay [2] and 6% in assay [3]. The outcome in assay [5], in assay [6], in assay [7] and in assay [8] was inactive.

Turning to `CCC(CC)N1CCN(CC(=O)Nc2ccc([N+](=O)[O-])cc2C(=O)Nc2cccc(OC)c2)CC1`, the growth inhibition is 35% in assay [1] and 100% (active) in assay [4]. Further, the values for the inhibition in assay [2] and in assay [3] were 35% and 0%, respectively. Further, the outcome in assay [5], in assay [6], in assay [7] and in assay [8] was inactive.

On to `COc1ccc(CNc2nc(NCc3ccccc3)c3cc(OC)c(OC)cc3n2)cc1OC`, for which the results for the growth inhibition in assay [1] and in assay [4] were 99% (active) and 103% (active), respectively. Also, the inhibition in assay [2] is 24%; in assay [3], -6%. The result in assay [5], in assay [6], in assay [7] and in assay [8] was inactive.

For the compound `CCCNC[C@@H](O)[C@H](Cc1ccccc1)NC(=O)c1cc2c3c(c1)c(CC)cn3CCS(=O)(=O)N2C`, the results for the growth inhibition in assay [1] and in assay [4] were 98% (active) and 97% (active), respectively. The inhibition in assay [2] was -4%; in assay [3] it was 2%. Moreover, the outcome in assay [5], in assay [6], in assay [7] and in assay [8] was inactive.
